The nature of assay [1]: NCI Yeast Anticancer Drug Screen. Data for the rad50 strain (AID 155).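 Note: 0% = growth of vehicle-only cultures of the same strain.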 The note with it: S. cerevisiae rad50 strain growth inhibition, stronger effect = higher value. Put shortly: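 A DNA repair-deficient yeast mutant serves as the test organism; compound-induced growth inhibition is calculated against vehicle-treated cells.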
Assay [2] is described as follows: NCI Yeast Anticancer Drug Screen. Data for the mec2-1 strain (AID 157). The settings on record: S. cerevisiae mec2-1 strain, stronger effect = higher value. Put shortly:
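Yeast mec2-1 mutant treated with compound. Readout: growth inhibition vs vehicle controls.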

Assay [3] is described as follows: NCI Yeast Anticancer Drug Screen. Data for the sgs1 mgt1 strain (AID 161).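 Note: 0% = growth of cultures given vehicle only.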 The settings on record: S. cerevisiae sgs1 mgt1 strain, stronger effect = higher value. Put shortly: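 Genetically altered yeast, compound exposure, growth inhibition relative to vehicle.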
Assay [4] is described as follows: NCI Yeast Anticancer Drug Screen. Data for the cln2 rad14 strain (AID 165).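 Note: 0% = growth equal to vehicle treated cultures.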 The settings on record: S. cerevisiae cln2 rad14 strain, stronger effect = higher value. Put shortly:
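cln2 rad14 yeast strain; compound exposure; growth inhibition read vs vehicle controls.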

Assay [5] in a line: NCI Yeast Anticancer Drug Screen. Data for the bub3 strain (AID 167). The settings on record: S. cerevisiae bub3 mutant strain, stronger effect = higher value. Put shortly: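 Inhibition values come from growth of compound-treated mutant yeast normalised to vehicle-treated controls.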
Assay [6] in a line: NCI Yeast Anticancer Drug Screen. Data for the mlh1 rad18 strain (AID 175). The note with it: S. cerevisiae mlh1 rad18 strain growth inhibition, stronger effect = higher value. Put shortly:
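Yeast w/ defined DNA-repair lesions; compound exposure; growth vs vehicle controls → % inhibition.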

Where [7] appears, read: at 5.0 µM (retest, dose inferred, filed as 0.5).
Where [8] appears, read: at 50.0 µM (retest, dose inferred, filed as 5.0).

The panel holds about 79,000 compounds, 15% with a hit somewhere; the sample as a whole holds those more often. Unmarked numbers belong to inactive results. Calls of active or inactive are those of the source. Cut-off read from the data, not from the text of the source: active = growth inhibition above about 70%; inactive = the rest.

As to `CN1C=Cc2ccccc2C1C(C1c2ccccc2C=CN1C)[N+](=O)[O-]` (configuration not stated), the growth inhibition is 0% in assay [1] (setting [7]); 5% in assay [1] (setting [8]); -5.6% in assay [1] (at 50.0 µM); 8% in assay [2] (setting [7]); 12% in assay [2] (setting [8]); -9.95% in assay [2] (at 50.0 µM). Further, the growth inhibition in assay [3] (setting [7]) was -2%; in assay [3] (setting [8]), 56%; in assay [3] (at 50.0 µM), 49%; in assay [4] (setting [7]), 2%; in assay [4] (setting [8]) it was 7%; in assay [4] (at 50.0 µM), 2.65%. The growth inhibition in assay [5] (setting [7]) is -4%; in assay [5] (setting [8]) it was 14%; in assay [5] (at 50.0 µM), 15.8%; in assay [6] (setting [7]), -11%; in assay [6] (setting [8]), 1%; in assay [6] (at 50.0 µM), -13.5%.
As to `CCOC(=O)CN1CCCC(C(=O)CC2(O)C3(Cl)C4(Cl)C5(Cl)C(Cl)(Cl)C6(Cl)C4(Cl)C2(Cl)C6(Cl)C53Cl)C1` (configuration not stated), the growth inhibition in assay [1] (setting [7]) is 62%; in assay [1] (setting [8]), 98% (active); in assay [1] (at 50.0 µM) it was 52.5%; in assay [2] (setting [7]), 54%; in assay [2] (setting [8]), 99% (active); in assay [2] (at 50.0 µM), 49.9%. The growth inhibition in assay [3] (setting [7]) was 61%; in assay [3] (setting [8]), 99% (active); in assay [3] (at 50.0 µM) it was 55%; in assay [4] (setting [7]), 36%; in assay [4] (setting [8]) it was 99% (active); in assay [4] (at 50.0 µM), 71.2% (active). Further, the growth inhibition in assay [5] (setting [7]) is 59%; in assay [5] (setting [8]), 99% (active); in assay [5] (at 50.0 µM), 48.5%; in assay [6] (setting [7]) it was 87% (active); in assay [6] (setting [8]) it was 99% (active); in assay [6] (at 50.0 µM), 50.3%.
Consider `COC1/C=C\OC2(C)Oc3c(C)c(O)c4c(c3C2=O)C2=NC(C)(C)N(c3ccccc3)C2=C(NC(=O)/C(C)=C\C=C\C(C)C(O)C(C)C(O)C(C)C(OC(C)=O)C1C)C4=O` (configuration not stated), for which the growth inhibition was -2% in assay [1] (setting [7]); 78% (active) in assay [1] (setting [8]); 24.9% in assay [1] (at 50.0 µM); -2% in assay [2] (setting [7]); 95% (active) in assay [2] (setting [8]); 53.5% in assay [2] (at 50.0 µM). Moreover, the growth inhibition was -2% in assay [3] (setting [7]); 85% (active) in assay [3] (setting [8]); 72.8% (active) in assay [3] (at 50.0 µM); 2% in assay [4] (setting [7]); 91% (active) in assay [4] (setting [8]); 39.9% in assay [4] (at 50.0 µM). Moreover, the growth inhibition in assay [5] (setting [7]) was -7%; in assay [5] (setting [8]), 69%; in assay [5] (at 50.0 µM) it was 27.9%; in assay [6] (setting [7]), -2%; in assay [6] (setting [8]), 86% (active); in assay [6] (at 50.0 µM), 51.9%.
Take `CCCCCCCCCCCCCCCBr`: the growth inhibition in assay [1] (setting [7]) is -27%; in assay [1] (setting [8]), 4%; in assay [1] (at 50.0 µM) it was 10.7%; in assay [2] (setting [7]), -9%; in assay [2] (setting [8]), 12%; in assay [2] (at 50.0 µM) it was 49.6%. Moreover, the growth inhibition was -10% in assay [3] (setting [7]); 6% in assay [3] (setting [8]); -9.7% in assay [3] (at 50.0 µM); -5% in assay [4] (setting [7]); -5% in assay [4] (setting [8]); 85.5% (active) in assay [4] (at 50.0 µM). Further, the growth inhibition was 2% in assay [5] (setting [7]); -2% in assay [5] (setting [8]); 80.7% (active) in assay [5] (at 50.0 µM); 5% in assay [6] (setting [7]); 18% in assay [6] (setting [8]); 92.8% (active) in assay [6] (at 50.0 µM).
Turning to `O=Cc1ccc(/C=N\Nc2ccccc2)cc1`, the growth inhibition in assay [1] (setting [7]) was 1%; in assay [1] (setting [8]), 12%; in assay [1] (at 50.0 µM), 82.3% (active); in assay [2] (setting [7]) it was -5%; in assay [2] (setting [8]), 0%; in assay [2] (at 50.0 µM) it was 33.2%. Also, the growth inhibition in assay [3] (setting [7]) was -3%; in assay [3] (setting [8]), -4%; in assay [3] (at 50.0 µM) it was 41.9%; in assay [4] (setting [7]), 1%; in assay [4] (setting [8]) it was 7%; in assay [4] (at 50.0 µM), 34.1%. For the same compound, the growth inhibition is -1% in assay [5] (setting [7]); 12% in assay [5] (setting [8]); -9.55% in assay [5] (at 50.0 µM); 4% in assay [6] (setting [7]); 30% in assay [6] (setting [8]); 92.3% (active) in assay [6] (at 50.0 µM).
Take `CC1=C(C(=O)Nc2ccccc2)C(c2ccc(C(C)C)cc2)C(C(=O)Nc2ccccc2)=C(C)N1`: the growth inhibition in assay [1] (setting [7]) is 0%; in assay [1] (setting [8]), 94% (active); in assay [1] (at 50.0 µM) it was 97.5% (active); in assay [2] (setting [7]) it was -3%; in assay [2] (setting [8]), 91% (active); in assay [2] (at 50.0 µM) it was 94.6% (active). Besides, the growth inhibition in assay [3] (setting [7]) was 0%; in assay [3] (setting [8]) it was 94% (active); in assay [3] (at 50.0 µM) it was 47.6%; in assay [4] (setting [7]), -13%; in assay [4] (setting [8]), 94% (active); in assay [4] (at 50.0 µM), 90.8% (active). Moreover, the growth inhibition is 2% in assay [5] (setting [7]); 93% (active) in assay [5] (setting [8]); 91% (active) in assay [5] (at 50.0 µM); -3% in assay [6] (setting [7]); 90% (active) in assay [6] (setting [8]); 96.2% (active) in assay [6] (at 50.0 µM).
For `O=C1OC(C2OC(=O)C(=O)C2C(=O)c2ccc(Cl)c(Cl)c2)C(C(=O)c2ccc(Cl)c(Cl)c2)C1=O` (configuration not stated), the growth inhibition is 7% in assay [1] (setting [7]); 97% (active) in assay [1] (setting [8]); 94.5% (active) in assay [1] (at 50.0 µM); 10% in assay [2] (setting [7]); 93% (active) in assay [2] (setting [8]); 63.8% in assay [2] (at 50.0 µM). In addition, the growth inhibition was 14% in assay [3] (setting [7]); 97% (active) in assay [3] (setting [8]); 74.3% (active) in assay [3] (at 50.0 µM); 4% in assay [4] (setting [7]); 84% (active) in assay [4] (setting [8]); 34.5% in assay [4] (at 50.0 µM). Also, the growth inhibition in assay [5] (setting [7]) was -34%; in assay [5] (setting [8]), 92% (active); in assay [5] (at 50.0 µM), 55.2%; in assay [6] (setting [7]), 12%; in assay [6] (setting [8]), 98% (active); in assay [6] (at 50.0 µM), 96.2% (active).
`Cc1cc(Cl)ccc1C(=O)c1ccc2ccccc2c1C(=O)O`: the growth inhibition in assay [1] (setting [7]) was 8%; in assay [1] (setting [8]) it was 44%; in assay [1] (at 50.0 µM), 84% (active); in assay [2] (setting [7]), -15%; in assay [2] (setting [8]), 49%; in assay [2] (at 50.0 µM), 82.5% (active). In addition, the growth inhibition was 3% in assay [3] (setting [7]); 54% in assay [3] (setting [8]); 78% (active) in assay [3] (at 50.0 µM); -7% in assay [4] (setting [7]); 65% in assay [4] (setting [8]); 83.5% (active) in assay [4] (at 50.0 µM). Besides, the growth inhibition in assay [5] (setting [7]) is -24%; in assay [5] (setting [8]) it was 87% (active); in assay [5] (at 50.0 µM) it was 82.4% (active); in assay [6] (setting [7]), -36%; in assay [6] (setting [8]), 52%; in assay [6] (at 50.0 µM), 78.8% (active).
Regarding `O=C1NC(=Nc2ccccc2)C(=Nc2ccccc2)N1c1ccccc1`, the growth inhibition was -8% in assay [1] (setting [7]); 99% (active) in assay [1] (setting [8]); 87.8% (active) in assay [1] (at 50.0 µM); -7% in assay [2] (setting [7]); 98% (active) in assay [2] (setting [8]); 90.8% (active) in assay [2] (at 50.0 µM). Also, the growth inhibition in assay [3] (setting [7]) is -7%; in assay [3] (setting [8]), 99% (active); in assay [3] (at 50.0 µM) it was 85.6% (active); in assay [4] (setting [7]) it was -33%; in assay [4] (setting [8]), 94% (active); in assay [4] (at 50.0 µM), 85.8% (active). The growth inhibition in assay [5] (setting [7]) is -36%; in assay [5] (setting [8]) it was 99% (active); in assay [5] (at 50.0 µM) it was 89.5% (active); in assay [6] (setting [7]) it was -2%; in assay [6] (setting [8]), 99% (active); in assay [6] (at 50.0 µM), 85.9% (active).
